Measured values taken from paper PMC7862700, “An all-to-all approach to the identification of sequence-specific readers for epigenetic DNA modifications on cytosine”.

Tests used:
Assay in all cases: DAPPL (digital affinity profiling via proximity ligation, sequencing); 10 mM Tris-HCl pH 7.5, 50 mM NaCl, 1 mM DTT, 4% glycerol, room temperature, 30 min; GST-TFs on glutathione beads, 16-mer random dsDNA library, 0.1% formaldehyde crosslink after washing; high values mean tight binding
Conditions in all cases: protein: recombinant; tags: N-terminal GST; dsDNA, one strand shown
GABPA = molecular target: T1, GABPA (Homo sapiens, UniProt Q06546 1-454)
T1 sequence: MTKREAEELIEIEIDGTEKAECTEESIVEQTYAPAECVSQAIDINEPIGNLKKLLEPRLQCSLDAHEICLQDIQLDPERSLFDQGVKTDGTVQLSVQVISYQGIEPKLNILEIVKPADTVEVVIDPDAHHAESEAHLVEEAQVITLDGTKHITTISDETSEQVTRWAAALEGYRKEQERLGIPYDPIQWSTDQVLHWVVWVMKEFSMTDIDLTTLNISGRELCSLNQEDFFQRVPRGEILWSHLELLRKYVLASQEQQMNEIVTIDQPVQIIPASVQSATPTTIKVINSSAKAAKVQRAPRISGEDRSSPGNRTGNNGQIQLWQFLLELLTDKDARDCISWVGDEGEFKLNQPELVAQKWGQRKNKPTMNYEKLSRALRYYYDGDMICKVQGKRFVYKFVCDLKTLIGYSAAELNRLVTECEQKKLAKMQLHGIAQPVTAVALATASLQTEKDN
In short: (§1)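 A tag-only sample was pooled with DNA-barcoded human transcription factors that had been expressed in yeast as GST fusions and captured on glutathione beads. The pools were incubated for 30 min at room temperature with 200 nmole of a random double-stranded 16-mer DNA library in Tris/NaCl/DTT/glycerol buffer, then washed, crosslinked with 0.1% formaldehyde, proximity-ligated (BsaI/T4 ligase, 1 h, 37 °C), PCR-amplified and sequenced on an Illumina NextSeq500. Binding signal is each hexamer's read frequency for a factor divided by its frequency for the tag-only sample.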

ELF1 = ELF1 (Homo sapiens, UniProt P32519 1-619)
In short: as §1

SPIB = SPIB (Homo sapiens, UniProt Q01892 1-262)
In short: as §1

FEV = molecular target: T2, FEV (Homo sapiens, UniProt Q99581 1-238)
T2 sequence: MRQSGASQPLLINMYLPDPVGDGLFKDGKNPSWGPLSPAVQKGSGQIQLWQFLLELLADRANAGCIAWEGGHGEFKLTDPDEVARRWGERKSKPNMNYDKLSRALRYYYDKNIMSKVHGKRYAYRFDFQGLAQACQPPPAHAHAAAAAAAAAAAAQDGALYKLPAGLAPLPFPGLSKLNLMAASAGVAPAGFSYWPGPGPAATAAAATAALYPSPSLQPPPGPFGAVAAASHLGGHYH
In short: as §1

ETV5 = ETV5 (Homo sapiens, UniProt P41161 1-510)
In short: as §1

ELF4 = ELF4 (Homo sapiens, UniProt Q99607 1-663)
In short: as §1

ELK4 = molecular target: T3, ELK4 (Homo sapiens, UniProt P28324-2 1-405)
T3 sequence: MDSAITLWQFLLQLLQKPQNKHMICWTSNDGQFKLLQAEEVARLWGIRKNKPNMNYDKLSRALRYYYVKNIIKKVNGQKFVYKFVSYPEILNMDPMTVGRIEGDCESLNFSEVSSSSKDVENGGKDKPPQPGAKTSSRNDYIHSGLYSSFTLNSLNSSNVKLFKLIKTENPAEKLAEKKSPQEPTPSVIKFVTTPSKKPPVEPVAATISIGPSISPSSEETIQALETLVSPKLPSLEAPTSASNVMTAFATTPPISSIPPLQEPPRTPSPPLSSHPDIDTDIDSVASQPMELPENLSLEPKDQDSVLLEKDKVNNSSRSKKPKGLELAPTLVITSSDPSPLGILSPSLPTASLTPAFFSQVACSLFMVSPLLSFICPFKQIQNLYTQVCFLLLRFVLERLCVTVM
In short: as §1

ETV2 = molecular target: T4, ETV2 (Homo sapiens, UniProt O00321 1-342)
T4 sequence: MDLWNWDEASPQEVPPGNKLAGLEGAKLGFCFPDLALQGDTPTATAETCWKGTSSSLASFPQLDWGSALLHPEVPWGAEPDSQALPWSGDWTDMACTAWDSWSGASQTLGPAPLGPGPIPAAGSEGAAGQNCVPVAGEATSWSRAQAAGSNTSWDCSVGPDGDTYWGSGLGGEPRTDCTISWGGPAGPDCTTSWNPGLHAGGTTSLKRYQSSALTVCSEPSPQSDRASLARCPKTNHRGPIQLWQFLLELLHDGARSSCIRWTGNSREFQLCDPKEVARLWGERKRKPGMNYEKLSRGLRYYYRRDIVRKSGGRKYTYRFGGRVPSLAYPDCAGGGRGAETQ
In short: as §1

ELF3 = molecular target: T5, ELF3 (Homo sapiens, UniProt P78545 1-371)
T5 sequence: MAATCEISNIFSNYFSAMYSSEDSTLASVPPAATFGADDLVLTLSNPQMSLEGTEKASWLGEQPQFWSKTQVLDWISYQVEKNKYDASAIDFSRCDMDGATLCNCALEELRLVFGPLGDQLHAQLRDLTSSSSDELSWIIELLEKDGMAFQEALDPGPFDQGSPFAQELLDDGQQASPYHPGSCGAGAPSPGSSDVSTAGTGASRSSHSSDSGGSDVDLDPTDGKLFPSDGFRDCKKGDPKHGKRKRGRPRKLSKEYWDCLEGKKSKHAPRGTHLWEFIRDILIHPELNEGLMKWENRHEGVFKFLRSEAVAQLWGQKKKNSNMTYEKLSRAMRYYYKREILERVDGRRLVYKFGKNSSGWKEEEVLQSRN
In short: as §1

ETV1 = ETV1 (Homo sapiens, UniProt P50549 1-477)
In short: as §1

ETV3L = molecular target: T6, ETV3L (Homo sapiens, UniProt Q6ZN32 1-361)
T6 sequence: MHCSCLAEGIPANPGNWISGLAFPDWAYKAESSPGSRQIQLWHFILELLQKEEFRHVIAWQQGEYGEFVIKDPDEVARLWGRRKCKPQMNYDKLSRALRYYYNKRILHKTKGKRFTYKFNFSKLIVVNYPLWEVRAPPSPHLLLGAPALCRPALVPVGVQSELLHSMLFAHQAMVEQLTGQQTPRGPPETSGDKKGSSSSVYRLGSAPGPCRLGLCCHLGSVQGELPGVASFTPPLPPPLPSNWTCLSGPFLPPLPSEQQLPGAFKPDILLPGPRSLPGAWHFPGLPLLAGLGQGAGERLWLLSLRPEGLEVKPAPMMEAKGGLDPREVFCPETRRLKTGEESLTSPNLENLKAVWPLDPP
In short: as §1

ETS2 = molecular target: T7, ETS2 (Homo sapiens, UniProt P15036 1-469)
T7 sequence: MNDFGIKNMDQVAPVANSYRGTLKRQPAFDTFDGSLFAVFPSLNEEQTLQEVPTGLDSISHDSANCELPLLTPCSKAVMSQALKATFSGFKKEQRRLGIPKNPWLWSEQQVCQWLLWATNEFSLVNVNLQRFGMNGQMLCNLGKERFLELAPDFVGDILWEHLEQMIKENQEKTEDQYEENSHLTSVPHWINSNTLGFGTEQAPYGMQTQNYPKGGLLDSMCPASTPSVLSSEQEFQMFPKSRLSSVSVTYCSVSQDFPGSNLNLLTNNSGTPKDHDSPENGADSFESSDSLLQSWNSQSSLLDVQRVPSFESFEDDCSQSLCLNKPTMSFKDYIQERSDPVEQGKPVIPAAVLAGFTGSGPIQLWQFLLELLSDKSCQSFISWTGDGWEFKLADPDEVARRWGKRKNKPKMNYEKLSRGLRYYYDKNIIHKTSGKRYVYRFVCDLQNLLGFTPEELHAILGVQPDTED
In short: as §1

ETV7 = molecular target: T8, ETV7 (Homo sapiens, UniProt Q9Y603 1-341)
T8 sequence: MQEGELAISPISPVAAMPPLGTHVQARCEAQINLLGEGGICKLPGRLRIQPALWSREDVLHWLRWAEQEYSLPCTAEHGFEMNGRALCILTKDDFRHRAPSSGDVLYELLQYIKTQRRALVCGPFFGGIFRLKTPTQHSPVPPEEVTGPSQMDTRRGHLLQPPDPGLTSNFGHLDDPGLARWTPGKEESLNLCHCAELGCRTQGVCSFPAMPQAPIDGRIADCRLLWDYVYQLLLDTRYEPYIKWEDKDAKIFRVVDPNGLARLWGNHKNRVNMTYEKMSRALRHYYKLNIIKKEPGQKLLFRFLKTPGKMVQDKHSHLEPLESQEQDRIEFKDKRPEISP
In short: as §1

ETV3 = molecular target: T9, ETV3 (Homo sapiens, UniProt P41162-2 1-143)
T9 sequence: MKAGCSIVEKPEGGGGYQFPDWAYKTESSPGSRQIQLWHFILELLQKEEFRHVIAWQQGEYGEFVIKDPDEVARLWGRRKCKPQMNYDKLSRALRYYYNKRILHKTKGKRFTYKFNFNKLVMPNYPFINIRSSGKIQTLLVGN
In short: as §1

ETV6 = ETV6 (Homo sapiens, UniProt P41212 1-452)
In short: as §1

ELK1 = molecular target: T10, ELK1 (Homo sapiens, UniProt P19419 1-428)
T10 sequence: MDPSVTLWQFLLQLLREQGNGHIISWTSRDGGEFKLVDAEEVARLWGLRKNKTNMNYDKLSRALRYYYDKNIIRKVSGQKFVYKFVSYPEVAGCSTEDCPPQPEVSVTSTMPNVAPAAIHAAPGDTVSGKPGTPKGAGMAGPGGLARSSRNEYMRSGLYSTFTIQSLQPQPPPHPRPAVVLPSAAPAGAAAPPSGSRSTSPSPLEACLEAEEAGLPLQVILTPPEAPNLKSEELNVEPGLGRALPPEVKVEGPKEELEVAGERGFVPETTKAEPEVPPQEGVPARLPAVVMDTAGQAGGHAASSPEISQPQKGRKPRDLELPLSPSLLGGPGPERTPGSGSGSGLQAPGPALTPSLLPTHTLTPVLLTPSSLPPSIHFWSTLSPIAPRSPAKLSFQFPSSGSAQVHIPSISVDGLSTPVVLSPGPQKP
In short: as §1

ERG = molecular target: T11, ERG (Homo sapiens, UniProt P11308 1-479)
T11 sequence: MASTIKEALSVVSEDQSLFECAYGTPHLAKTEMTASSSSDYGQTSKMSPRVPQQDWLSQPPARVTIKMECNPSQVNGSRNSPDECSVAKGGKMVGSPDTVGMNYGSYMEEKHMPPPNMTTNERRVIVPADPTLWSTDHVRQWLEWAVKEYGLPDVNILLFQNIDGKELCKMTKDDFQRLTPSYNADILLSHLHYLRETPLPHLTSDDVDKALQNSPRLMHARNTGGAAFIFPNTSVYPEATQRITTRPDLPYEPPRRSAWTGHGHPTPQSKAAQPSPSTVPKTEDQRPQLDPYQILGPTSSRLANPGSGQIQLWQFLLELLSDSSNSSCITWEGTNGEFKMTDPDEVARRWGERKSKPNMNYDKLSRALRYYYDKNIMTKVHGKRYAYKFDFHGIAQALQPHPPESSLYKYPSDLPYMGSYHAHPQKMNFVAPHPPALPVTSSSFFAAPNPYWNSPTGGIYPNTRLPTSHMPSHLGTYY
In short: as §1

EHF = molecular target: T12, EHF (Homo sapiens, UniProt Q9NZC4 1-300)
T12 sequence: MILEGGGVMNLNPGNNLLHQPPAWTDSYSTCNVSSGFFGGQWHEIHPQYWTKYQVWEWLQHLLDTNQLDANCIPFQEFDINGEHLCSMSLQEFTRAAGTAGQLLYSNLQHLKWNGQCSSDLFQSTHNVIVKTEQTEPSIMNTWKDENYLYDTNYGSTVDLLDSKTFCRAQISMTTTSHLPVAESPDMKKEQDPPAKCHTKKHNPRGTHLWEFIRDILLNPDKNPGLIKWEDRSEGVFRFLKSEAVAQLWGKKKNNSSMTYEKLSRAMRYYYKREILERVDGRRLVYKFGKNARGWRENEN
In short: as §1

SPDEF = molecular target: T13, SPDEF (Homo sapiens, UniProt O95238 1-335)
T13 sequence: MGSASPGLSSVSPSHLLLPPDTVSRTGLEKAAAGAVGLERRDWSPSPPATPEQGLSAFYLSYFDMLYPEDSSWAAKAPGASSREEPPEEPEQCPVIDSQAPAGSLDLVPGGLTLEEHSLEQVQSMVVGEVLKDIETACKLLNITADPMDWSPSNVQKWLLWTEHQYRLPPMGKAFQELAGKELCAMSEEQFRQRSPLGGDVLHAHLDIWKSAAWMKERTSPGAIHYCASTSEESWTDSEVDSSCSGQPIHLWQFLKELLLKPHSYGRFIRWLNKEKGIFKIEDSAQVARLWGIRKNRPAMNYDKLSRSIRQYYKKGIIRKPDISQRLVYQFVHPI
In short: as §1

Sequence of ELF4 (Q99607 whole entry): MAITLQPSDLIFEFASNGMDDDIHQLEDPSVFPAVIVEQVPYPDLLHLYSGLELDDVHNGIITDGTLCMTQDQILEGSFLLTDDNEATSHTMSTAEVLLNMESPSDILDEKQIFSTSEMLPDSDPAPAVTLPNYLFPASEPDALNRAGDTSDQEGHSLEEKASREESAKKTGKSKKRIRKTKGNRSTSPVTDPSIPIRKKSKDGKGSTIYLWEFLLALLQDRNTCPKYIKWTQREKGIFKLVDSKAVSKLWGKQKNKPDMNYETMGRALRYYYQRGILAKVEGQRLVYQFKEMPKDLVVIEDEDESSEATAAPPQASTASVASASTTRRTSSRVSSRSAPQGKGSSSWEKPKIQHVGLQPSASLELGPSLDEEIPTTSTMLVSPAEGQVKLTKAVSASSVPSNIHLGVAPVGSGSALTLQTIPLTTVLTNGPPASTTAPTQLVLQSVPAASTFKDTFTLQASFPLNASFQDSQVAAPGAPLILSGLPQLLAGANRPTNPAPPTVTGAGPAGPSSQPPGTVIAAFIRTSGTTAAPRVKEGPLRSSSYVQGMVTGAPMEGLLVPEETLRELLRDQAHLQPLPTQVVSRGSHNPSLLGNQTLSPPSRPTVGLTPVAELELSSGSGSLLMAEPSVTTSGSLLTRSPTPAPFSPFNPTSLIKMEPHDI
Sequence of ELF1 (P32519 whole entry): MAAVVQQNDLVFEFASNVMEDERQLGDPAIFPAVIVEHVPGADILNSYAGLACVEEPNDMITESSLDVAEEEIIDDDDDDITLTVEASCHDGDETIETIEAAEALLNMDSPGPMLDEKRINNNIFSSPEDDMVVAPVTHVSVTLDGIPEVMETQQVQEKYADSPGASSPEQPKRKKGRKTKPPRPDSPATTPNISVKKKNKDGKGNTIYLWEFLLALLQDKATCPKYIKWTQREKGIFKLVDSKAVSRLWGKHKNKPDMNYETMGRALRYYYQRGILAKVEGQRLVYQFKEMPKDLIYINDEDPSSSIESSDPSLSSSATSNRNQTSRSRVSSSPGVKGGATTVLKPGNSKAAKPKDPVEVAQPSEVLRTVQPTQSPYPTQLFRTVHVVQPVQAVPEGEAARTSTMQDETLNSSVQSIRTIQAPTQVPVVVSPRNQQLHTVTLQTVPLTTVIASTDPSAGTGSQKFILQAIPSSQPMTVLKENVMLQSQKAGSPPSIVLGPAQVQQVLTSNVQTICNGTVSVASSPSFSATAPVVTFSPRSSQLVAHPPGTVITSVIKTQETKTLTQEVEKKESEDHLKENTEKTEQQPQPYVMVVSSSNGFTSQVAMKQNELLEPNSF
Sequence of ETV6 (P41212 whole entry): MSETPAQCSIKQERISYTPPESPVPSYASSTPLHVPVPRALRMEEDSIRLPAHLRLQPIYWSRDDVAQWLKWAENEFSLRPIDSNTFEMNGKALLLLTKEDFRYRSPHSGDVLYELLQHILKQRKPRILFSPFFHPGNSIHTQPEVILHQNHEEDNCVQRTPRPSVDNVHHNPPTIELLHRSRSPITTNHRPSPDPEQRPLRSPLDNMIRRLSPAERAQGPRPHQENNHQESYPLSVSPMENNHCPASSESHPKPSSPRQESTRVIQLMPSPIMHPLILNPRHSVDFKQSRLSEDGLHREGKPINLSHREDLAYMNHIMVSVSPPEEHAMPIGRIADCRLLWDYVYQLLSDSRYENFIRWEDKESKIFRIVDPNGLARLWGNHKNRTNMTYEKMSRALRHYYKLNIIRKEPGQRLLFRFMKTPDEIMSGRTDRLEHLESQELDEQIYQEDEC
Sequence of ETV5 (P41161 whole entry): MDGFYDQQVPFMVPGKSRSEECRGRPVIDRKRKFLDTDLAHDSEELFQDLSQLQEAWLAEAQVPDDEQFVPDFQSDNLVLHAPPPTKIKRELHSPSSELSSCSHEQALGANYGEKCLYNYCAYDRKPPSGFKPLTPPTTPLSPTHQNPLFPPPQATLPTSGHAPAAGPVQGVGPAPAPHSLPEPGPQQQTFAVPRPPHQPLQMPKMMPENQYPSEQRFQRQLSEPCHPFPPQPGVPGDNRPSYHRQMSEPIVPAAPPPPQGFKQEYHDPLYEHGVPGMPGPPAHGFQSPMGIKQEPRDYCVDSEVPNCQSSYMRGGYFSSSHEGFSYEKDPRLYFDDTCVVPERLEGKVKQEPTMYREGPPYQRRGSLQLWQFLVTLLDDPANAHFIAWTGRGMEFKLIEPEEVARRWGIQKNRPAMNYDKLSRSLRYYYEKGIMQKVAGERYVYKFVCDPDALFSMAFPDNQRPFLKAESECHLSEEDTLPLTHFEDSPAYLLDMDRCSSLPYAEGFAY
Sequence of SPIB (Q01892 whole entry): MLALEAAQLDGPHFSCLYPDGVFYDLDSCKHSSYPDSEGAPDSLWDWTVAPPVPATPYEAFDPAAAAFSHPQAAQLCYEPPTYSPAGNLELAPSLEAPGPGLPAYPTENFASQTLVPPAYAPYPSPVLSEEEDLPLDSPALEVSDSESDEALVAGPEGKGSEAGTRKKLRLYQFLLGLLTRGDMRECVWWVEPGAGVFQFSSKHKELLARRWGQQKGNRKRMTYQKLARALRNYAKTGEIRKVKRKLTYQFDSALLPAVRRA
Sequence of ETV1 (P50549 whole entry): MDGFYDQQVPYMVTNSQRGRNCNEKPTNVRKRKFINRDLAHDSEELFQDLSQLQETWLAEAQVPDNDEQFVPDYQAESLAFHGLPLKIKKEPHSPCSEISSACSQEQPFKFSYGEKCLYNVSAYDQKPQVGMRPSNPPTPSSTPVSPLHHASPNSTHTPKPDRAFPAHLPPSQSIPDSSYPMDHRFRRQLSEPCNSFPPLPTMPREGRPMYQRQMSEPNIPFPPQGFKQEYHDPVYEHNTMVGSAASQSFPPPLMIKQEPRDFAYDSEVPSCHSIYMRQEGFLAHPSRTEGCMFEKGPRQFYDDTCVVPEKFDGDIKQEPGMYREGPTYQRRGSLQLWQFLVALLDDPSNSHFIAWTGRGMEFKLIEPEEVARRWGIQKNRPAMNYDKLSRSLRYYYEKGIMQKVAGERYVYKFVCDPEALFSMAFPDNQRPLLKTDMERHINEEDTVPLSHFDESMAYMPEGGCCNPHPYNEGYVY

Sequence	binding signal (GABPA)	binding signal (ELF1)	binding signal (SPIB)	binding signal (FEV)	binding signal (ETV5)	binding signal (ELF4)	binding signal (ELK4)	binding signal (ETV2)	binding signal (ELF3)	binding signal (ETV1)	binding signal (ETV3L)	binding signal (ETS2)	binding signal (ETV7)	binding signal (ETV3)	binding signal (ETV6)	binding signal (ELK1)	binding signal (ERG)	binding signal (EHF)	binding signal (SPDEF)
CGCGTT	1.01 fold enrichment (6-mer frequency, TF over GST control)	1.12 fold enrichment (6-mer frequency, TF over GST control)	1.05 fold enrichment (6-mer frequency, TF over GST control)	1.09 fold enrichment (6-mer frequency, TF over GST control)	1.02 fold enrichment (6-mer frequency, TF over GST control)	1.1 fold enrichment (6-mer frequency, TF over GST control)	1.09 fold enrichment (6-mer frequency, TF over GST control)	1.16 fold enrichment (6-mer frequency, TF over GST control)	1.05 fold enrichment (6-mer frequency, TF over GST control)	1.06 fold enrichment (6-mer frequency, TF over GST control)	1.15 fold enrichment (6-mer frequency, TF over GST control)	1.13 fold enrichment (6-mer frequency, TF over GST control)	1.02 fold enrichment (6-mer frequency, TF over GST control)	1.03 fold enrichment (6-mer frequency, TF over GST control)	1.06 fold enrichment (6-mer frequency, TF over GST control)				
AGGACC	1.07 fold enrichment (6-mer frequency, TF over GST control)	1.06 fold enrichment (6-mer frequency, TF over GST control)	1.05 fold enrichment (6-mer frequency, TF over GST control)	1.07 fold enrichment (6-mer frequency, TF over GST control)	1.04 fold enrichment (6-mer frequency, TF over GST control)	1.06 fold enrichment (6-mer frequency, TF over GST control)		1.18 fold enrichment (6-mer frequency, TF over GST control)			1.07 fold enrichment (6-mer frequency, TF over GST control)	1.04 fold enrichment (6-mer frequency, TF over GST control)		1.03 fold enrichment (6-mer frequency, TF over GST control)	1.02 fold enrichment (6-mer frequency, TF over GST control)	1.07 fold enrichment (6-mer frequency, TF over GST control)	1.09 fold enrichment (6-mer frequency, TF over GST control)	1.02 fold enrichment (6-mer frequency, TF over GST control)	1.06 fold enrichment (6-mer frequency, TF over GST control)
